As usually defined, the AC50 is the concentration giving half of the maximal activity seen.

Inconclusive results are not listed. Calls of active or inactive are those of the source. Rule for the calls, unless noted: active = hit-call score of the fitted dose curve at least 0.9, where 1 is the maximum; inconclusive = response in the unintended direction; inactive = score below 0.9.

A short description of test [1]: ATG_VDRE_CIS: Attagene CIS-FACTORIAL HepG2 Assay for human Vitamin D Receptor Element (VDRE) (AID 2282968; active = hit-call score of the fitted dose curve at least 0.9, where 1 is the maximum; inactive = score below 0.9). As to conditions: HepG2 VDRE cis-reporter transcription, actives raise or lower the signal. In a few lines:
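Steps: transfect HepG2 with multiple reporter transcription units; dose chemicals 24 h; isolate RNA; RT-PCR; label with 6-FAM primer extension; HpaI digest; capillary electrophoresis. Curves fitted both directions against DMSO.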

The target of test [2] is Nuclear receptor subfamily 1 group I member 3 (Homo sapiens) (UniProt Q14994). Briefly: ATG_CAR_TRANS: Attagene TRANS-FACTORIAL HepG2 Assay for human Constitutive Androstane Receptor (CAR) (AID 2282969).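 Note: activators raise reporter mRNA above DMSO so AC50 marks induction.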 As to conditions: HepG2 Attagene TRANS-FACTORIAL CAR reporter. Summed up: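 Steps: transient transfection of HepG2 with multiple GAL4-UAS reporter units; 24 h compound incubation; RNA isolation, RT-PCR, 6-FAM primer extension, HpaI digest; capillary electrophoresis. Gain-of-signal relative to DMSO negative control.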

Test [3] addresses Glucocorticoid receptor (Homo sapiens) (UniProt P04150). Description: ATG_GR_TRANS: Attagene TRANS-FACTORIAL HepG2 Assay for human Glucocorticoid Receptor (GR) (AID 2282978).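 Note: activators score as hits since higher reporter transcript over DMSO is fitted.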 As to conditions: HepG2 Attagene TRANS GR reporter, mRNA transcription. Summed up:
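Readout is reporter transcript from a chimeric GR-Gal4 acting on GAL4-UAS in transfected human HepG2 liver cells after 24 h exposure, quantified by RT-PCR and capillary electrophoresis. Activation fitted upward against DMSO.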

The target in test [4] is Bile acid receptor (Homo sapiens) (UniProt Q96RI1). Briefly: ATG_FXR_TRANS: Attagene TRANS-FACTORIAL HepG2 Assay for Farnesoid X Receptor (FXR) (AID 2282979).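 Note: hits raise reporter mRNA above DMSO so AC50 marks FXR activation.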 As to conditions: HepG2 Attagene TRANS FXR-GAL4 reporter transcription. In a few lines: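 Transient transfection of HepG2 with multiplexed GAL4-UAS reporter units; exogenous FXR-GAL4 chimera. Dose 24 h → TriZol RNA → oligo(dT) RT → PCR, 6-FAM primer extension, HpaI cut → CE. Gain vs DMSO.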

Test [5] addresses Oxysterols receptor LXR-beta (Homo sapiens) (UniProt P55055). Briefly: ATG_LXRb_TRANS: Attagene TRANS-FACTORIAL HepG2 Assay for human Liver X Receptor beta (LXRb) (AID 2282981). As to conditions: HepG2 Attagene TRANS GAL4-LXRb reporter, mRNA. Summed up:
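Measures induction of a Gal4-driven reporter transcript in HepG2 cells expressing an exogenous LXRb-Gal4 fusion. Cells are exposed to compound for 24 h before RNA isolation and RT-PCR with capillary electrophoresis detection.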

Test [6] addresses human Peroxisome Proliferator-activated Receptor delta (PPARd), PPARD (gene 5467) (UniProt Q03181). Description: ATG_PPARd_TRANS: Attagene TRANS-FACTORIAL HepG2 Assay for human Peroxisome Proliferator-activated Receptor delta (PPARd) (AID 2283002). Summed up:
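HepG2 cells transiently transfected with multiplexed GAL4-UAS reporter units and exogenous chimeric NR-Gal4 proteins; 24 h compound exposure. Reporter mRNA measured by RT-PCR, 6-FAM labelling, HpaI digestion and capillary electrophoresis; gain of signal versus DMSO.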

In test [7] the target is Retinoic acid receptor RXR-alpha (Homo sapiens) (UniProt P19793). Briefly: ATG_RXRa_TRANS: Attagene TRANS-FACTORIAL HepG2 Assay for human Retinoid X Receptor alpha (RXRa) (AID 2283012). In a few lines: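 Measures exogenous chimeric NR-GAL4 activity in transfected HepG2 liver cells after 24 h of dosing. Induced reporter mRNA was detected by RT-PCR with capillary electrophoresis, and gain of signal was analysed against DMSO.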

In test [8] the target is human Thyroid Receptor alpha (THRa1), THRA (gene 7067) (UniProt P10827). Briefly: ATG_THRa1_TRANS: Attagene TRANS-FACTORIAL HepG2 Assay for human Thyroid Receptor alpha (THRa1) (AID 2283014). In a few lines: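 Reporter transcript induction, read by capillary electrophoresis of 6-FAM-labelled RT-PCR products, reflects activity of a transfected THRa1-Gal4 fusion in HepG2 liver cells. Cells were dosed for 24 h; activity was fitted in the positive direction against DMSO.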

Test [9] in a line: ACEA_ER_AUC_viability: ACEA Biosciences xCELLigence Real-Time Cell Analysis on Estrogen Receptor Agonism for Viability (AID 2283782).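 Note: hit means loss of impedance signal meaning reduced cell growth or viability.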 In a few lines:
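Continuous-exposure impedance cell analysis uses T-47D cells in charcoal-stripped serum, eight 1:4 dilutions topping at 100 uM final, biological duplicate. Area under the growth curve at 80 h is fitted against DMSO baseline.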

Test [10] in a line: ATG_M_06_TRANS: Attagene TRANS-FACTORIAL HepG2 Assay for M06 Transcription Factor (Internal Marker) (AID 2282983).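 Note: reporter transcript level by RT-PCR then capillary electrophoresis fluorescence.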 As to conditions: HepG2 Attagene TRANS M06 internal marker reporter. In a few lines: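 Background control endpoint: reporter mRNA from transiently transfected HepG2 after 24 h dosing, detected by RT-PCR with capillary electrophoresis fluorescence. Analysed for gain versus DMSO.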

In test [11] the target is human RAR-related Orphan Receptor beta (RORb), RORB (gene 6096) (UniProt Q92753). Description: ATG_RORb_TRANS: Attagene TRANS-FACTORIAL HepG2 Assay for human RAR-related Orphan Receptor beta (RORb) (AID 2283010). Summed up: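 Transfect HepG2 with multiple GAL4-UAS reporter transcription units; dose chemicals for 24 h; isolate RNA, reverse-transcribe and PCR-amplify reporter sequences; label, digest and resolve fragments by capillary electrophoresis; fit increases relative to DMSO.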

For test [12], the target named is human Vitamin D Receptor (VDR), VDR (gene 7421) (UniProt P11473). Description: ATG_VDR_TRANS: Attagene TRANS-FACTORIAL HepG2 Assay for human Vitamin D Receptor (VDR) (AID 2283022). Summed up: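 Steps: transfect HepG2 with GAL4-UAS-driven reporter constructs; dose compounds 24 h; isolate RNA, reverse-transcribe, PCR-amplify with 6-FAM-labelled primer extension and HpaI digestion; quantify fragments by capillary electrophoresis relative to DMSO.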

Test [13] can be described thus: TOX21_p53_BLA_p4_viability: Viability Assessment in the Tox21 HCT-116 p53 Agonism Beta-lactamase Assay, Phase 4 (AID 2283597).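 Note: hits lower the luminescence signal meaning cytotoxicity.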 Summed up: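 Readout: ATP luminescence (CellTiter-Glo), measured 30 min after reagent addition at RT. The reagent followed a 2 h CCF4-AM incubation, and the cells had been exposed to compound for 16 h at 37C.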
Test [14] is described as follows: ATG_PPRE_CIS: Attagene CIS-FACTORIAL HepG2 Assay for human Peroxisome Proliferator-activated Response Element (PPRE) (AID 2282958; active = hit-call score of the fitted dose curve at least 0.9, where 1 is the maximum; inactive = score below 0.9). As to conditions: HepG2 PPRE cis-element reporter, Attagene transcription factor profiling; actives raise or lower the signal. In a few lines:
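Endogenous PPRE-driven transcription is measured in HepG2 cells carrying transfected multi-reporter constructs. Reporter transcripts are quantified by RT-PCR, HpaI digestion and capillary electrophoresis 24 h after dosing. DMSO baseline, bidirectional fit.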

The nature of test [15]: ATG_M_19_TRANS: Attagene TRANS-FACTORIAL HepG2 Assay for M19 Transcription Factor (Internal Marker) (AID 2282974). As to conditions: HepG2 Attagene TRANS-FACTORIAL M19 internal marker reporter. In a few lines: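 Background-control readout: after 24 h chemical exposure of transfected HepG2 carrying GAL4-driven reporter units, RNA was reverse-transcribed, amplified, fluorescently labeled and sized by capillary electrophoresis; gain-of-signal fit against DMSO.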

Test [16] in a line: ATG_GAL4_TRANS: Attagene TRANS-FACTORIAL HepG2 Assay for GAL4 (Internal Marker) (AID 2282976). As to conditions: HepG2 Attagene TRANS GAL4 internal marker reporter. In a few lines: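 First, HepG2 cells were transfected with reporter units under GAL4-UAS control. Next, they were treated with chemical for 24 h. Finally, RNA was reverse-transcribed, PCR-amplified, FAM-labelled and resolved by capillary electrophoresis, with induction scored against DMSO.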

For test [17], the target named is Oxysterols receptor LXR-alpha (Homo sapiens) (UniProt Q13133). Description: ATG_LXRa_TRANS: Attagene TRANS-FACTORIAL HepG2 Assay for human Liver X Receptor alpha (LXRa) (AID 2282980). As to conditions: HepG2 Attagene TRANS reporter, LXRa transactivation. In a few lines: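 Transfect HepG2 with GAL4-UAS multiplex reporter constructs (TRANS format, chimeric receptor-GAL4); treat 24 h; extract RNA, reverse-transcribe, PCR-amplify, FAM-label, HpaI-digest; resolve fragments by capillary electrophoresis. Upward response vs DMSO.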

For test [18], the target named is Peroxisome proliferator-activated receptor gamma (Homo sapiens) (UniProt P37231). Description: ATG_PPARg_TRANS: Attagene TRANS-FACTORIAL HepG2 Assay for human Peroxisome Proliferator-activated Receptor-gamma (PPARg) (AID 2283007). In a few lines: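 After 24 h of chemical exposure, transfected HepG2 cells carrying PPARγ-Gal4 chimera reporter constructs are lysed for RNA. Reporter transcripts are measured by RT-PCR and capillary electrophoresis with fluorescent labelling, and gain of signal is fitted versus DMSO.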

Test [19] is described as follows: CCTE_Harrill_HTTr_Viability_MCF7: CCTE's 6-hour Cell Viability Assessment for the High-Throughput Transcriptomics (HTTr) Platform, in MCF-7 cells cultured in DMEM + 10% fetal bovine serum, Harrill Lab (AID 2284010; active = hit-call score of the fitted dose curve at least 0.9, where 1 is the maximum; inactive = score below 0.9). In a few lines: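 Read-out is propidium iodide gain of signal by high-content imaging, reflecting membrane integrity loss. Measurements are taken 6 h after dosing, eight concentrations per chemical, with DMSO serving as baseline for bidirectional curve fitting.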

Test [20] is described as follows: CCTE_Harrill_HTTr_Apoptosis_MCF7: CCTE's 6-hour Apoptosis Assessment for the High-Throughput Transcriptomics (HTTr) Platform, in MCF-7 cells cultured in DMEM + 10% fetal bovine serum, Harrill Lab (AID 2284011; active = hit-call score of the fitted dose curve at least 0.9, where 1 is the maximum; inactive = score below 0.9). In a few lines: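 MCF-7 (DMEM + 10% FBS), 384-well; 8-pt dilution series, 6 h chemical exposure; caspase-3/7 activation via CellEvent Caspase 3/7 Green, HCI; bidirectional fit vs DMSO.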

Chain of human RAR-related Orphan Receptor beta (RORb), RORB (gene 6096) (Q92753 whole entry, looked up, the tested form may be a part): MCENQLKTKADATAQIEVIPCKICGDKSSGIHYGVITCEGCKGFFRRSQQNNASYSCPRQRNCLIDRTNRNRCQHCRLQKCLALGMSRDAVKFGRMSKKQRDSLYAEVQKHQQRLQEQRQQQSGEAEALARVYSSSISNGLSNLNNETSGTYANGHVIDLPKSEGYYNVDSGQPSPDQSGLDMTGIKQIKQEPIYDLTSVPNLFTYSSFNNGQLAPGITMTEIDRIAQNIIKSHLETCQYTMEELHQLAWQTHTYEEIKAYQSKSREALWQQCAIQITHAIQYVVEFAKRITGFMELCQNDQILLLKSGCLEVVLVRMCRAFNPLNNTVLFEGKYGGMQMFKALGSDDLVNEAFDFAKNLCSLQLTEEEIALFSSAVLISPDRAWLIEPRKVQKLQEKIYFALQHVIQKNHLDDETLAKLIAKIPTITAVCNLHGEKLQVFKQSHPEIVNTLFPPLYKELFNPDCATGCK
Chain of human Thyroid Receptor alpha (THRa1), THRA (gene 7067) (P10827 whole entry, looked up, the tested form may be a part): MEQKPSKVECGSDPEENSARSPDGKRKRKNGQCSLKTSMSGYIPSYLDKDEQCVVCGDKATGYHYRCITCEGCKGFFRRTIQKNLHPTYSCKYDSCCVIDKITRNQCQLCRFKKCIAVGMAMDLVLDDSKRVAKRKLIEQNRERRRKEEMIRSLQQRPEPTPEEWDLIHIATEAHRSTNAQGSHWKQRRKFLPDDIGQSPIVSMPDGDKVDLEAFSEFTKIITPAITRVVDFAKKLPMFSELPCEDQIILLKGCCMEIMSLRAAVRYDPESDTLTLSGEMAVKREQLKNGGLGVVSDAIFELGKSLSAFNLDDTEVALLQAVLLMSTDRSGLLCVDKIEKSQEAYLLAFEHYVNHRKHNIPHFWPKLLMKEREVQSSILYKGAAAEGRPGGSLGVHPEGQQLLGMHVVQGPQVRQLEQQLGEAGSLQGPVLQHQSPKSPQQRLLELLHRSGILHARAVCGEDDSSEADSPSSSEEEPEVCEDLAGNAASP
Chain of Oxysterols receptor LXR-beta (Homo sapiens) (P55055 whole entry, looked up, the tested form may be a part): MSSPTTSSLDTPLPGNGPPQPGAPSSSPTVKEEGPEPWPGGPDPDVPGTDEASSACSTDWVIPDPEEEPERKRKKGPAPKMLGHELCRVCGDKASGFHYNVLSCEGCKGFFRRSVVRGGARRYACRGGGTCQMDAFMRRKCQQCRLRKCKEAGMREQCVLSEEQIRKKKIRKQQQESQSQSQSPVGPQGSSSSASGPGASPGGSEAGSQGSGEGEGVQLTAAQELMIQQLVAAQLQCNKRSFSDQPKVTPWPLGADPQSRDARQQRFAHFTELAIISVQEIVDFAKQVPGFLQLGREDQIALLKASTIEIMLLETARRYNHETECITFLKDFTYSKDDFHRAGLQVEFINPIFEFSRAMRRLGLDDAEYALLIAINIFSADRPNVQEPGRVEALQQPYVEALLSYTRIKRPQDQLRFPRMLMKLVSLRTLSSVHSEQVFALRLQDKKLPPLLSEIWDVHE
Chain of Glucocorticoid receptor (Homo sapiens) (P04150 whole entry, looked up, the tested form may be a part): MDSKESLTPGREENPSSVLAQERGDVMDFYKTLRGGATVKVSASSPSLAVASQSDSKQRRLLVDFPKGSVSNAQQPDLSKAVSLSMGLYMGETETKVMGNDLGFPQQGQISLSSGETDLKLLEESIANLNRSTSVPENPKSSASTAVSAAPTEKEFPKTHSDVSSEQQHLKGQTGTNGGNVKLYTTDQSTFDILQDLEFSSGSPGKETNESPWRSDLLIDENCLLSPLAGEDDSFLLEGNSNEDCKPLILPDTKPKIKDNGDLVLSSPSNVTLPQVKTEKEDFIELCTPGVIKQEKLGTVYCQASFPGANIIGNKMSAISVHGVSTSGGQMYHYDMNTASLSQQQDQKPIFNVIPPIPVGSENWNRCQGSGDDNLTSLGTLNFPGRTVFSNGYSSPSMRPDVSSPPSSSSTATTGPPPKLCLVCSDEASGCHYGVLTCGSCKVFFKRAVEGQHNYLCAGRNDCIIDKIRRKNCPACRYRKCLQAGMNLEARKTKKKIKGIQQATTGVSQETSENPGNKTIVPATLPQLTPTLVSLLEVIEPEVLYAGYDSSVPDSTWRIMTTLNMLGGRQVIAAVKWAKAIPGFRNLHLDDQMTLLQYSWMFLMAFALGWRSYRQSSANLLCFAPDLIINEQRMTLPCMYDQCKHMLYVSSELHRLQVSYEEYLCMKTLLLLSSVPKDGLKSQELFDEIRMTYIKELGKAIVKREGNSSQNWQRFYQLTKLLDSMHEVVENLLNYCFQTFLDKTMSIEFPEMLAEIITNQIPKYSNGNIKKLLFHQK
Chain of Nuclear receptor subfamily 1 group I member 3 (Homo sapiens) (Q14994 whole entry, looked up, the tested form may be a part): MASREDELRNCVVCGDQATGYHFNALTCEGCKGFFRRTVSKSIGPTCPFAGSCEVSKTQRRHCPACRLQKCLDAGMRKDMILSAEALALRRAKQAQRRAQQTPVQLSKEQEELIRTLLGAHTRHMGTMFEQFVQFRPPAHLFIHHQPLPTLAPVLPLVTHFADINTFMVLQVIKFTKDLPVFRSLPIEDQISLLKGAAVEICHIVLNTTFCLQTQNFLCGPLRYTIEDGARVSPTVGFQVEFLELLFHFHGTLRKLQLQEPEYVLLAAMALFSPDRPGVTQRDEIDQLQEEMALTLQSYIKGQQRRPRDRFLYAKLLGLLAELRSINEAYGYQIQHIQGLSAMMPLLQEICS
Chain of Retinoic acid receptor RXR-alpha (Homo sapiens) (P19793 whole entry, looked up, the tested form may be a part): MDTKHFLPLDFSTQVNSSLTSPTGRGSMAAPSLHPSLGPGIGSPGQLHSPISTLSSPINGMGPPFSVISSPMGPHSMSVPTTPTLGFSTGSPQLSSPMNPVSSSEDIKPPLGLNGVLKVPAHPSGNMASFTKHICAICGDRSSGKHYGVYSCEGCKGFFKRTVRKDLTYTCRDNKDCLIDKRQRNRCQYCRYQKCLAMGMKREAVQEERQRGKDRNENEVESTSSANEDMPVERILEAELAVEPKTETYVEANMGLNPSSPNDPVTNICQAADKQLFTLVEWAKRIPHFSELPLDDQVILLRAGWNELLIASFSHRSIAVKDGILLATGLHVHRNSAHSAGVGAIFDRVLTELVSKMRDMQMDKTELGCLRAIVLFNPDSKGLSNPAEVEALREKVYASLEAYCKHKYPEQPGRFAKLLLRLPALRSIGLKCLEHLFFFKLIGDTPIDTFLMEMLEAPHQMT
Chain of Oxysterols receptor LXR-alpha (Homo sapiens) (Q13133 whole entry, looked up, the tested form may be a part): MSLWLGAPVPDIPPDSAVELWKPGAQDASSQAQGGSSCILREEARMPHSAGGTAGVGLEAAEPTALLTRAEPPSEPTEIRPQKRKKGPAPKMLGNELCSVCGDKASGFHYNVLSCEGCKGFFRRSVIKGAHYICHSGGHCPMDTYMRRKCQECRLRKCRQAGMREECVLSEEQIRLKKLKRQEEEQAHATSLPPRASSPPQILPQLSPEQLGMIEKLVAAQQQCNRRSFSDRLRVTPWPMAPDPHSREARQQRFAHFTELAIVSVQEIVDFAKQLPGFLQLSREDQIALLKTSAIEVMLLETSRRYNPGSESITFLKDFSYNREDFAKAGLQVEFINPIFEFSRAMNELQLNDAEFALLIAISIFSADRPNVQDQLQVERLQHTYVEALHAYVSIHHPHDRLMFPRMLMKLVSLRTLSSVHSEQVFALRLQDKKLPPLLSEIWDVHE
Chain of human Vitamin D Receptor (VDR), VDR (gene 7421) (P11473 whole entry, looked up, the tested form may be a part): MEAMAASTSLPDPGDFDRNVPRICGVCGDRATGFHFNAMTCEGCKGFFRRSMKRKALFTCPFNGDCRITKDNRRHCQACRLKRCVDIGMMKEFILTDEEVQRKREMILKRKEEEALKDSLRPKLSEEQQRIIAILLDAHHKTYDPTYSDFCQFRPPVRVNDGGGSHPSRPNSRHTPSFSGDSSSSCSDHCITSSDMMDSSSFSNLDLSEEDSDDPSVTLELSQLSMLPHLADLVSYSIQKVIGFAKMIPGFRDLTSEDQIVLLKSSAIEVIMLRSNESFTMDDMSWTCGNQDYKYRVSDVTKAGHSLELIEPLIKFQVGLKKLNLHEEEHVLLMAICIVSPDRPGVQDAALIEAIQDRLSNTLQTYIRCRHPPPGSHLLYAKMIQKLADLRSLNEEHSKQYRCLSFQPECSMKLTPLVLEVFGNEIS
Chain of human Peroxisome Proliferator-activated Receptor delta (PPARd), PPARD (gene 5467) (Q03181 whole entry, looked up, the tested form may be a part): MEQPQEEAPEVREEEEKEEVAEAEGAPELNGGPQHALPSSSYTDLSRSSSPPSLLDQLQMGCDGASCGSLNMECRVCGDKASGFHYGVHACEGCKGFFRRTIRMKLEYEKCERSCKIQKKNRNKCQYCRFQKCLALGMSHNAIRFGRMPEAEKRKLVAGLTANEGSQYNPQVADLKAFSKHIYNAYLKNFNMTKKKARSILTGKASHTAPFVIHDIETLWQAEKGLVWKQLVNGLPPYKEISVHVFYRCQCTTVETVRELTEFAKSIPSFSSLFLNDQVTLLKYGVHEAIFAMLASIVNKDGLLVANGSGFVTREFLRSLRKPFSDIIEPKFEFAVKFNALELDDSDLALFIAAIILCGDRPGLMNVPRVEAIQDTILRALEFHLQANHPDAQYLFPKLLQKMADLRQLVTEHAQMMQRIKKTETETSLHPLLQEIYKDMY
Chain of Peroxisome proliferator-activated receptor gamma (Homo sapiens) (P37231 whole entry, looked up, the tested form may be a part): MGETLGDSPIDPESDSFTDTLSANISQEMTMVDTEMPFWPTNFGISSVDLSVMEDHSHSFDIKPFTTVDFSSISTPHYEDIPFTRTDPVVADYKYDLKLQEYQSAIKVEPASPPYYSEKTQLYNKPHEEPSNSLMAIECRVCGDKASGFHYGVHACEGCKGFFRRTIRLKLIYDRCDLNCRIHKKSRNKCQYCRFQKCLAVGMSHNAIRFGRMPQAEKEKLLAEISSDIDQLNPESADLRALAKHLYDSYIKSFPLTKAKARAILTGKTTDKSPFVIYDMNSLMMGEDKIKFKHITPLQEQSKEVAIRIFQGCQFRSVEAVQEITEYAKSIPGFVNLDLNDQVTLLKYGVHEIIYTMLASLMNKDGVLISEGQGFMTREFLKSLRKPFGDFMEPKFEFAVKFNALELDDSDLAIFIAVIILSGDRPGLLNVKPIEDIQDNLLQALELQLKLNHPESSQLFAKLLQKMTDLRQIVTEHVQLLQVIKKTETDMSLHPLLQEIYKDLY

With `C=C(C)C(=O)OCC1CCCO1` (stereo unspecified), the outcome in test [1], in test [2], in test [3], in [4], in [5] and in test [6] was inactive. The molecule was called inactive in [7], in test [8] and in test [9].
For `CNC[C@H](O)[C@@H](O)[C@H](O)[C@H](O)CO`, the outcome in test [1], in test [4], in test [10], in test [11] and in [12] was inactive.
In the case of `CC/C=C\CC/C=C/C(OCC)OCC`, the molecule was called inactive in [2], in [5], in [10], in test [6], in [11] and in test [8]. Further, in test [13], the molecule was called inactive. The AC50 in [9] was 82.5 µM (active).
With `COCCCN`, the result in test [14], in [2], in test [15], in test [16], in [17] and in test [6] was inactive. The call in [18], in test [8], in test [13] and in test [9] was inactive.
With `CC(=O)CCc1ccccc1`, the result in test [1], in test [15], in test [16], in test [5], in [11] and in test [12] was inactive. The call in test [13] was inactive.
For the molecule `CCCCCCC1CCCC(=O)O1` (stereo unspecified), the molecule was called inactive in test [16], in test [3], in [17], in [10], in [7] and in test [12]. Besides, the call in test [13] and in test [9] was inactive. Further, the AC50 in test [6] was 52.6 µM (active).
With `COC(=O)/C=C\C(=O)OC`, the AC50 in test [1] is 49.6 µM (active); in test [9] it was 76.9 µM (active). The result in test [3], in test [17], in test [10], in [6], in test [8] and in [12] was inactive.
Take `Clc1ccc(Sc2cc(Cl)c(Cl)cc2Cl)cc1`: the outcome in test [2], in test [3], in test [17], in [5], in test [18] and in test [11] was inactive. Also, the outcome in test [7], in test [12] and in test [13] was inactive.
In the case of `OCCOCCOCCOCCOCCO`, the molecule was classed as inactive in [14], in test [1], in test [16], in [5], in test [6] and in test [18]. Besides, the molecule was called inactive in test [11], in test [8] and in test [13].
In the case of `Cc1cc2nc3c(=O)[nH]c(=O)nc-3n(C[C@H](O)[C@H](O)[C@H](O)CO)c2cc1C`, the molecule was called inactive in test [15], in test [16], in [4], in test [17], in test [5] and in [10]. For the same molecule, the molecule was classed as inactive in test [11], in [8], in test [13], in [19] and in test [20]. For the same molecule, in test [9], the AC50 was 47 µM (active).
For `CCOC(=O)CC(=O)OCC`, the call in [1], in [15], in test [16], in test [3], in test [4] and in test [11] was inactive. The call in test [8], in test [12], in [19] and in [20] was inactive.
For `Cc1cc(O)cc(C)c1Cl`, the AC50 is 37.1 µM (active) in [14] and 81.1 µM (active) in test [9]. For the same molecule, the molecule was classed as inactive in test [16], in test [3], in [17], in test [5], in test [6] and in test [18]. Also, the molecule was classed as inactive in test [7], in [19] and in test [20].
As for `CCCc1c(OCCCCc2nn[nH]n2)ccc(C(C)=O)c1O`, the AC50 in test [14] was 2.26 µM (active); in test [18] it was 5.65 µM (active). Moreover, the molecule was called inactive in [3], in test [4], in test [17], in [5], in test [10] and in test [6]. Also, the outcome in [7], in [8], in test [12], in [13], in [19] and in test [20] was inactive.

These data come from PubChem BioAssay (EPA / NIEHS).
